# Data taken from PubChem BioAssay (NCI).
# Values joined by “and” are separate entries in the source; they are usually repeats but may differ in a detail not shown here. Equal entries are not always repeated. This is part of a sample that, as a whole, favours compounds with a hit. Of some 83,000 tested, about 20% had one in any assay.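 In brief: 96-well plates, 48 h treatment, single concentration, percent growth endpoint.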 A number with no mark means an inactive call. Active and inactive are the calls of the source. How the source made its calls: active means growth percent below 10; inactive means the rest.
# Tested on: MDA-MB-468 breast
# Assay: NCI-60 one-dose screen, 48 h (100 = growth as untreated, 0 = no growth, -100 = all killed)
# Settings: 10 µM unless noted
row,SMILES,growth
1,O=C1/C(=C/c2ccccn2)SC(=S)N1N1CCOCC1,101%
2,COc1ccc(S(=O)(=O)NCCNc2nccc(-c3c(-c4ccccc4)nc4sccn34)n2)cc1,36.7%
3,CCN(CC)CC(=O)Nc1cccc(C(=O)OC(C)C)c1,115%
4,CC(C)(C)OC(=O)N1C=C/C(=C\Cn2cc(-c3ccccc3)nn2)CC1,26.4%
5,Oc1ccc(/C=N/Nc2nnc(N/N=C/c3ccc(O)cc3O)c3ccccc23)c(O)c1,-47.3% (active)
6,CCC(C)Nc1ccc(N)cc1 (stereo not given),-30.9% (active)
7,CN1CCN(Cc2ccc(NC(=O)c3cncc(C#Cc4cnc5ccc(OCC(F)F)nn45)c3)cc2C(F)(F)F)CC1,-65.5% (active)
8,O=C(NCCCNc1cc(-c2cn(-c3ccccc3)nc2-c2cccc(O)c2)ccn1)c1cccc(O)c1,29.3%
9,Nc1nc(=S)c2[nH]cnc2[nH]1,-13.1% (active)
10,CN1C(=O)N(C)C2C1NN=c1s/c(=C\c3ccc(Cl)cc3Cl)c(=O)n12 (stereo not given),27.4%
11,C/C(=N\Nc1cccc(Cl)n1)c1ccccn1,-31.3% (active)
12,O=C(Nc1cc(=O)[nH]c(=O)[nH]1)C(Cl)Cl,98.5%
13,CCN1C(=O)N(CC)C2C1NC(=S)N2/N=C/c1ccc(C(F)(F)F)cc1 (stereo not given),49.4%
14,Cn1nc(N)c2cc([C@@H]3Nc4ccc5[nH]ncc5c4[C@H]4C5CCC(C5)[C@@H]34)ccc21 (stereo not given in full),-2.64% (active)
15,COc1ccc(CCn2cncc2-c2c[nH]c3ccccc23)cc1,94.5%
16,O=C(/C=C/c1ccccc1Cl)Nc1ncc(Cc2cc(Cl)ccc2Cl)s1,22.8%
17,COC(=O)/C=C1/SC(N2N=C(c3cccs3)CC2c2ccc(F)cc2)=NC1=O (stereo not given),36.7%
18,CC1/C=C/C=C/C=C/C=C/C=C/C=C/C=C/C(O[C@@H]2O[C@H](C)[C@H](O)[C@@H](O)[C@@H]2N)CC(O)C(C(=O)O)C(O)CC(=O)CC(O)CC(O)CC(O)CC(=O)CCCC(=O)CC(=O)OC1C(C)CC(C)C(O)CC(=O)c1ccc(N)cc1 (stereo not given in full),-89.7% (active)
19,CC(=O)NCC(=O)c1ccc([N+](=O)[O-])cc1,117%
20,O=c1c2ccccc2sc2c(N3CCCC3)nc3ccccc3c12,98.6%

row,SMILES,growth
1,O=C1/C(=C/c2ccccc2[N+](=O)[O-])COc2ccc(O)c(O)c21,-58% (active)
2,Nc1nonc1-c1nc2ccccc2n1CC(=O)Nc1ccc2c(c1)COC2=O,26.2%
3,O=c1c2ccccc2n(CC(O)CN2CCCC2)c2c(Br)cccc12 (stereo not given),97.1%
4,C=C(C)[C@@H]1CC[C@]2(CO)CC[C@]3(C)[C@H](CC[C@@H]4[C@@]5(C)CC[C@H](NCO)C(C)(C)[C@@H]5CC[C@]43C)[C@@H]12,-74.8% (active)
5,Cc1ccc(S(=O)(=O)N2CCc3ccc(O)c4c3C2CCc2ccccc2-4)cc1 (stereo not given),106%
6,CCOC(=O)Nc1ccc(-c2nc(-c3cccc(OC)c3)c(-c3ccnc(Br)c3)[nH]2)cc1,25.9%
7,COc1cc(C2CC(=O)Nc3c2cnn3Cc2ccco2)cc2c1OCCO2 (stereo not given),73.8%
8,CCOC(=O)c1cnc2c(C)cc(C)cc2c1NCCCN(C)C,16.5%
9,CC(C)CCOc1ccc(-c2n[nH]c(C(F)(F)F)c2-c2cncc(C#N)c2)c(O)c1,-26.4% (active)
10,CCOC(=O)C(=Cc1c(-c2ccccc2)[nH]c2ccccc12)C(=O)OCC,12.8%
11,CCOC(=O)Sc1ncnc2nc[nH]c12,75.3%
12,O=c1[nH]c2ccccc2cc1-c1nc2ccc(Cl)cc2[nH]1,60.7%
13,O=C(c1ccccc1)C1(Br)CCCCC1,90.3%
14,COc1ccc2c(c1)C(=O)c1c-2c(=O)n(CCCN(C)C)c2cc(OC)c(OC)cc12,44.5%
15,O=C1CC2(O)CSc3nc(=O)cc(n32)N1 (stereo not given),109%
16,O=C1NCN(CCO)CN1,99.9%
17,CCN(CC)CCCC(C)Nc1cnc(C(=O)Nc2cc(F)cc3cccnc23)cn1 (stereo not given),6.24% (active) and -66.3% (active)
18,O=C(Nc1ccccc1)Nc1ncnc2c1ncn2-c1ccccc1,74.3%
19,CN(C)CCNc1nc2c3cc(Cl)ccc3nn2c2ccccc12,74.2%
20,C/C(Cc1ccc(Cl)cc1)=C(\c1ccc(OCCN2CCCCCC2)cc1)c1ccc(OC(=O)C2CCCCC2)cc1,52.2%
